Experimental data as given in PubChem BioAssay AID1159580 (chemical genetic matrix, 2015).
“And” between values parts separate entries of the source, which are not always exact repeats. Equal values may be shown once. Among all 5,500 compounds or so, about 2,000 (36%) were called active. Not shown: some 18% with an inconclusive outcome. Rule as the data show it: active = normalized growth mostly below about 0.91 (no sharp cut-off); inconclusive = no clear call, values can overlap the other calls; inactive = mostly above about 0.92. This is one part of the list.

Test: chemical genetic growth profiling, strain panel (AID 1159580);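 also: tested at 20 µM; growth read once vehicle control cultures reached saturation at 30 °C; 1 = growth at the plate median or of vehicle wells; lower values mean less growth of the strain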
Settings: S. cerevisiae deletion strains, growth OD

Measured: normalized growth

Cc1cc(C2CCCCC2)n(O)c(=O)c1
active: locus YAL013W, strain DEP1, active compounds read low 0.0568 | locus YAL021C, strain ccr4, active compounds read low 0.0678 | locus YAL026C, strain drs2, active compounds read low 0.0676 | locus YAL030W, strain snc1, active compounds read low 0.0625 | locus YBL061C, strain skt5, active compounds read low 0.0672 | locus YBR009C, strain hhf1, active compounds read low 0.0705 | locus YBR021W, strain FUR4, active compounds read low 0.0983 | locus YBR023C, strain chs3, active compounds read low 0.0704 | locus YBR171W, strain sec66, active compounds read low 0.0805 | locus YBR229C, strain ROT2, active compounds read low 0.0502 | locus YBR231C, strain swc5, active compounds read low 0.0693 | locus YBR279W, strain paf1, active compounds read low 0.0649 | locus YCL011C, strain gbp2, active compounds read low 0.0616 | locus YCL016C, strain dcc1, active compounds read low 0.0719 | locus YCL029C, strain bik1, active compounds read low 0.0632 | locus YCL061C, strain MRC1, active compounds read low 0.0677 | locus YCL069W, strain vba3, active compounds read low 0.0654 | locus YCR088W, strain abp1, active compounds read low 0.0632 | locus YDL005C, strain med2, active compounds read low 0.0889 | locus YDL035C, strain GPR1, active compounds read low 0.0542 | locus YDL040C, strain nat1, active compounds read low 0.0679 | locus YDL074C, strain BRE1, active compounds read low 0.0802 | locus YDL101C, strain DUN1, active compounds read low 0.0596 | locus YDL134C, strain PPH21, active compounds read low 0.0521 | locus YDL185W, strain tfp1, active compounds read low 0.058 | locus YDL192W, strain arf1, active compounds read low 0.0653 | locus YDR001C, strain nth1, active compounds read low 0.0631 | locus YDR069C, strain doa4, active compounds read low 0.0665 | locus YDR101C, strain arx1, active compounds read low 0.06 | locus YDR137W, strain rgp1, active compounds read low 0.0918 | locus YDR159W, strain sac3, active compounds read low 0.0928 | locus YDR162C, strain NBP2, active compounds read low 0.0474 | locus YDR195W, strain ref2 0.135 | locus YDR297W, strain sur2, active compounds read low 0.0662 | locus YDR318W, strain mcm21, active compounds read low 0.0655 | locus YDR334W, strain swr1, active compounds read low 0.0673 | locus YDR335W, strain msn5, active compounds read low 0.0634 | locus YDR388W, active compounds read low 0.0556 | locus YDR392W, strain spt3, active compounds read low 0.101 | locus YDR502C, strain sam2, active compounds read low 0.0664 | locus YEL003W, strain gim4, active compounds read low 0.0625 | locus YEL037C, strain rad23, active compounds read low 0.0622 | locus YEL061C, strain CIN8 (second series), active compounds read low 0.0671 | locus YEL061C, strain CIN8, active compounds read low 0.0514 | locus YER015W, strain faa2, active compounds read low 0.0656 | locus YER016W, strain bim1, active compounds read low 0.0682 | locus YER110C, active compounds read low 0.0812 | locus YER111C, strain swi4, active compounds read low 0.0758 | locus YER155C, strain BEM2 (second series), active compounds read low 0.0947 | locus YER155C, strain BEM2, active compounds read low 0.0718 | locus YER167W, strain BCK2, active compounds read low 0.0519 | locus YFR010W, strain ubp6, active compounds read low 0.0703 | locus YGL078C, strain dbp3, active compounds read low 0.0608 | locus YGL086W, strain mad1, active compounds read low 0.0597 | locus YGL167C, strain pmr1, active compounds read low 0.0798 | locus YGL173C, strain kem1, active compounds read low 0.0716 | locus YGL227W, strain vid30, active compounds read low 0.0707 | locus YGL240W, strain doc1, active compounds read low 0.0866 | locus YGL248W, strain PDE1, active compounds read low 0.0515 | locus YGL253W, strain hxk2, active compounds read low 0.058 | locus YGR078C, strain PAC10, active compounds read low 0.0546 | locus YGR135W, strain pre9, active compounds read low 0.065 | locus YGR252W, strain gcn5, active compounds read low 0.175 | locus YHR013C, strain ard1, active compounds read low 0.11 | locus YHR027C, strain rpn1, active compounds read low 0.0647 | locus YHR030C, strain SLT2, active compounds read low 0.0526 and 0.0937 | locus YHR079C, strain IRE1 (second series), active compounds read low 0.0583 | locus YHR079C, strain IRE1, active compounds read low 0.109 | locus YHR094C, strain hxt1, active compounds read low 0.0632 | locus YHR129C, strain ARP1, active compounds read low 0.0642 | locus YHR142W, strain chs7, active compounds read low 0.0791 | locus YHR200W, strain rpn10, active compounds read low 0.0659 | locus YIL066C, strain RNR3, active compounds read low 0.0522 | locus YIL073C, strain SPO22, active compounds read low 0.112 | locus YIL125W, strain kgd1, active compounds read low 0.0598 | locus YIR030C, strain dcg1, active compounds read low 0.0627 | locus YJL092W, strain hpr5, active compounds read low 0.063 | locus YJL095W, strain BCK1 (second series), active compounds read low 0.0609 | locus YJL095W, strain BCK1, active compounds read low 0.063 and 0.0938 | locus YJL115W, strain asf1, active compounds read low 0.0778 | locus YJL129C, strain trk1, active compounds read low 0.0912 | locus YJL134W, strain LCB3, active compounds read low 0.0539 | locus YJL154C, strain vps35, active compounds read low 0.0631 | locus YJL164C, strain tpk1, active compounds read low 0.0734 | locus YJL166W, strain qcr8, active compounds read low 0.0662 | locus YJL168C, strain set2, active compounds read low 0.0634 | locus YJL187C, strain SWE1 (second series), active compounds read low 0.053 | locus YJL187C, strain SWE1, active compounds read low 0.0672 | locus YJR043C, strain POL32, active compounds read low 0.068 | locus YJR066W, strain TOR1, active compounds read low 0.00216 | locus YJR075W, strain HOC1, active compounds read low 0.0627 | locus YKL009W, strain mrt4, active compounds read low 0.0702 | locus YKL068W, active compounds read low 0.0617 | locus YKL085W, strain MDH1 (second series), active compounds read low 0.0539 | locus YKL085W, strain MDH1, active compounds read low 0.0539 | locus YKL160W, strain elf1, active compounds read low 0.0716 | locus YKL190W, strain CNB1, active compounds read low 0.0484 | locus YKR001C, strain vps1, active compounds read low 0.0653 | locus YKR026C, strain gcn3, active compounds read low 0.0732 | locus YKR091W, strain srl3, active compounds read low 0.069 | locus YLL001W, strain dnm1, active compounds read low 0.0664 | locus YLL026W, active compounds read low 0.0595 | locus YLL041C, strain sdh2, active compounds read low 0.0627 | locus YLR027C, strain aat2, active compounds read low 0.0603 | locus YLR039C, strain RIC1, active compounds read low 0.0987 | locus YLR058C, strain SHM2, active compounds read low 0.0519 | locus YLR102C, strain apc9, active compounds read low 0.0656 | locus YLR113W, strain HOG1, active compounds read low 0.121 | locus YLR221C, strain rsa3, active compounds read low 0.0659 | locus YLR258W, strain gsy2, active compounds read low 0.0669 | locus YLR262C, strain YPT6 (second series), active compounds read low 0.0856 | locus YLR262C, strain YPT6, active compounds read low 0.115 | locus YLR268W, strain sec22, active compounds read low 0.0687 | locus YLR320W, strain mms22, active compounds read low 0.0895 | locus YLR330W, strain CHS5, active compounds read low 0.0525 | locus YLR342W, strain FKS1 (second series), active compounds read low 0.0737 | locus YLR342W, strain FKS1, active compounds read low 0.0735 | locus YLR357W, strain rsc2, active compounds read low 0.133 | locus YLR370C, strain arc18, active compounds read low 0.0637 | locus YLR371W, strain rom2, active compounds read low 0.0664 | locus YLR384C, strain iki3, active compounds read low 0.0637 | locus YLR418C, strain cdc73, active compounds read low 0.0958 | locus YML016C, strain PPZ1, active compounds read low 0.0483 | locus YML032C, strain rad52, active compounds read low 0.0723 | locus YML120C, strain ndi1, active compounds read low 0.0605 | locus YML124C, strain tub3, active compounds read low 0.0619 | locus YMR058W, strain fet3, active compounds read low 0.0627 | locus YMR078C, strain ctf18, active compounds read low 0.0787 | locus YMR125W, strain sto1, active compounds read low 0.0836 | locus YMR129W, active compounds read low 0.0601 | locus YMR205C, strain PFK2, active compounds read low 0.0903 | locus YMR223W, strain ubp8, active compounds read low 0.0675 | locus YMR231W, strain pep5, active compounds read low 0.0767 | locus YMR307W, strain GAS1, active compounds read low 0.146 | locus YNL067W, strain RPL9B, active compounds read low 0.0522 | locus YNL071W, strain lat1, active compounds read low 0.0645 | locus YNL183C, strain NPR1, active compounds read low 0.0014 | locus YNL209W, strain ssb2, active compounds read low 0.0627 | locus YNL233W, strain BNI4, active compounds read low 0.0583 | locus YNL248C, strain rpa49, active compounds read low 0.0814 | locus YNL250W, strain rad50, active compounds read low 0.0854 | locus YNL271C, strain bni1, active compounds read low 0.0657 | locus YNL298W, strain CLA4, active compounds read low 0.0613 | locus YNL307C, strain MCK1, active compounds read low 0.0688 | locus YNL322C, strain KRE1 (second series), active compounds read low 0.0705 | locus YNR049C, strain mso1, active compounds read low 0.0644 | locus YNR052C, strain pop2, active compounds read low 0.0622 | locus YOL147C, strain pex11, active compounds read low 0.0601 | locus YOR001W, strain rrp6, active compounds read low 0.0736 | locus YOR061W, strain CKA2, active compounds read low 0.0512 | locus YOR069W, strain VPS5, active compounds read low 0.0495 | locus YOR070C, strain gyp1, active compounds read low 0.0684 | locus YOR080W, strain dia2, active compounds read low 0.0706 | locus YOR083W, strain WHI5, active compounds read low 0.0687 | locus YOR106W, strain vam3, active compounds read low 0.065 | locus YOR136W, strain idh2, active compounds read low 0.0767 | locus YOR144C, strain elg1, active compounds read low 0.062 | locus YOR184W, strain ser1, active compounds read low 0.0708 | locus YOR231W, strain MKK1, active compounds read low 0.0947 | locus YOR265W, strain rbl2, active compounds read low 0.066 | locus YOR270C, strain vph1, active compounds read low 0.0971 | locus YOR290C, strain snf2, active compounds read low 0.0737 | locus YOR316C, strain cot1, active compounds read low 0.0627 | locus YPL051W, strain arl3, active compounds read low 0.0688 | locus YPL078C, strain atp4, active compounds read low 0.0715 | locus YPL106C, strain sse1, active compounds read low 0.116 | locus YPL240C, strain hsp82, active compounds read low 0.0653 | locus YPL256C, strain CLN2, active compounds read low 0.116 | locus YPR119W, strain clb2, active compounds read low 0.0705 | locus YPR141C, strain kar3, active compounds read low 0.0696 | locus YPR163C, strain tif3, active compounds read low 0.0728 | locus YPR167C, strain met16, active compounds read low 0.0671 | strain wtn01, active compounds read low 0.0665
